SMILES strings stand for the structures. About 16,000 (4.4%) of roughly 360,000 compounds were called active. Another 9% or so got no clear call; they are omitted. Calls follow the shape of the dose curve; as a rule, active = well fitted inhibition curve with a large enough effect; inconclusive = small, poorly fitted or top-dose-only effect; inactive = no such curve, though single readings can be large or run the other way. The list comes from a sample in which actives are over-represented; it also holds similar structures and randomly drawn compounds. A call without a number means that no potency is given here.

In PubChem BioAssay AID504333 (National Center for Advancing Translational Sciences (NCATS), 2011) one finds Potency data, which are given here for 103 compounds.
Potency is read from the fitted curve at half-maximal effect.

Sequence of Bromodomain adjacent to zinc finger domain protein 2B (Homo sapiens) (Q9UIF8 whole entry, looked up, the tested form may be a part): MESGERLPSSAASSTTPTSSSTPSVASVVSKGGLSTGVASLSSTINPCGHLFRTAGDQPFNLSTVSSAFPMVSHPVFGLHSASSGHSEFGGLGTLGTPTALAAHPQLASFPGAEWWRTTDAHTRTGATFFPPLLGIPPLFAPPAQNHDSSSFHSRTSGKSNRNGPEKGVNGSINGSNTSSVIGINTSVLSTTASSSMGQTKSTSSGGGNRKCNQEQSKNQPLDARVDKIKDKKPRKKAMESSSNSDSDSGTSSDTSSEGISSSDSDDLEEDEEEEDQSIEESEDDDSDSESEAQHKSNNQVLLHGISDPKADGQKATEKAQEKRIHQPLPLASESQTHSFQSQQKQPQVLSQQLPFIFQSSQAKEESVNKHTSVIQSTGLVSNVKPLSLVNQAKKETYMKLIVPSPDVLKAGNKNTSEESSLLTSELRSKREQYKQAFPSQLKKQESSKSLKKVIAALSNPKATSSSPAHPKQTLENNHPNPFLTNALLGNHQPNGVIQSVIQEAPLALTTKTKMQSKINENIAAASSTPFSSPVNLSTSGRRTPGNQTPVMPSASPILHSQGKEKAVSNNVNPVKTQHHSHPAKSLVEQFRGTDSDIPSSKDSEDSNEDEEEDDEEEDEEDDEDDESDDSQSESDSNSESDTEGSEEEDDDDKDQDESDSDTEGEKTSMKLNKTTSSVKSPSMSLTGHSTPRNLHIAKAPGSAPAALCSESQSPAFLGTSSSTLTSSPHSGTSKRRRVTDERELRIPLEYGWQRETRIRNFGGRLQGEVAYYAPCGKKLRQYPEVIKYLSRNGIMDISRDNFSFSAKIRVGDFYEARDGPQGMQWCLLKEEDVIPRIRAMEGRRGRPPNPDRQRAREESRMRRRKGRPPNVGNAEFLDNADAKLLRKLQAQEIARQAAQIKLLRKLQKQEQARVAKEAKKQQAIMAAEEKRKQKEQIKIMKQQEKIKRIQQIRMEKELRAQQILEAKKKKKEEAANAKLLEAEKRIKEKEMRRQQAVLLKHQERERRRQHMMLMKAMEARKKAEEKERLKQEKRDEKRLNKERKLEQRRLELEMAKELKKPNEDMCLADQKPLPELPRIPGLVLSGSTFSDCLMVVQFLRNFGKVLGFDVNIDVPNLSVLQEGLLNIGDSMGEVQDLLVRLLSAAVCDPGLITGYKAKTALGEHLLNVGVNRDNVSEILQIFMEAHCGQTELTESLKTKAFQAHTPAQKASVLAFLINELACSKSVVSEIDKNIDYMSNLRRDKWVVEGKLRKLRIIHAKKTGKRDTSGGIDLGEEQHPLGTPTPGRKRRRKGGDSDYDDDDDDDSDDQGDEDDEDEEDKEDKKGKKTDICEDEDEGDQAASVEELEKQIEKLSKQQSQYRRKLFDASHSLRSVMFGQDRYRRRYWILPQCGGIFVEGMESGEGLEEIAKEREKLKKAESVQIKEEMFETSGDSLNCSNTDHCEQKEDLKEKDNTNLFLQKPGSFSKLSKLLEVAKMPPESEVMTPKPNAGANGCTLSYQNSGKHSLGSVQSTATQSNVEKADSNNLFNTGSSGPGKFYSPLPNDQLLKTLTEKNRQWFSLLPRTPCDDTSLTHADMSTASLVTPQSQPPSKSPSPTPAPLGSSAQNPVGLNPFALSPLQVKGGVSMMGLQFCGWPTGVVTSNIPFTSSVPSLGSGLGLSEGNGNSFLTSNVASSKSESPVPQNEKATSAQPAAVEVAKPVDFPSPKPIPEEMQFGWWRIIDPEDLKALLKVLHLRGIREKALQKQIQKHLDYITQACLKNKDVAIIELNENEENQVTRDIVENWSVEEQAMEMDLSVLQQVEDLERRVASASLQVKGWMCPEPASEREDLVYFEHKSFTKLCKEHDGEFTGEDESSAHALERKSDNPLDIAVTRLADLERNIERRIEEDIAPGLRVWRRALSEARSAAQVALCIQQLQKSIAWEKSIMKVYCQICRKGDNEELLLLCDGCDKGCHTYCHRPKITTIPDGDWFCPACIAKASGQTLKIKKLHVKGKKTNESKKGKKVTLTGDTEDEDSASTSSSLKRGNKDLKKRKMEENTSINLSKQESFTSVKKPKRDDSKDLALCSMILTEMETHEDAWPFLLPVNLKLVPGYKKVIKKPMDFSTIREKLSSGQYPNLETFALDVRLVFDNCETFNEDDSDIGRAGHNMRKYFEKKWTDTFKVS

This assay concerns the target Bromodomain adjacent to zinc finger domain protein 2B (Homo sapiens) (UniProt Q9UIF8). Put plainly: qHTS Assay for Inhibitors of BAZ2B. Also: nearly all actives have a fitted effect of over 60% in size. To be noted: AlphaScreen BAZ2B-H3K14Ac peptide displacement; series mostly up to 114 µM. Summed up:
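AlphaScreen displacement of biotin-H3(5-23)K14Ac peptide (50 nM final) from BAZ2B (50 nM final) in PBS pH 7.4, 0.01% Tween-20; complex preformed 30 min RT, then compounds (top 110 uM) 30 min RT, beads 20 min dark.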
(In qHTS, concentration-response curves come from the screen itself.)
As for `O=C(Cn1ccc(=O)[nH]c1=O)Nc1ccc(C(=O)O)c(O)c1`, the Potency entry was “inactive”. For `O=C(NC1CCCCC1)C1CCCN(S(=O)(=O)c2ccc(Br)s2)C1` (stereo not drawn), the Potency entry was “inactive”. For the compound `Cc1ccc(Cl)cc1NC(=O)CSc1nc2ccccc2nc1Cc1ccccc1`, the Potency result was “inactive”. With `CC(C)(C)c1ccc(Oc2ccc(N)cc2)cc1`, the Potency is 39.8 µM (active).

Consider `CCOC(=O)c1c(NC(=O)CSc2nnc(CN3CCOCC3)n2C)sc2c1CCCC2`, for which the Potency entry was “inactive”. The figure for `CN(C)c1ccc(/C=C2\NC(=S)N(Cc3ccccc3)C2=O)cc1` is 28.2 µM (active); for `CC1CC(C)CN(S(=O)(=O)c2cccc3nonc23)C1` (stereo not drawn) it is “inactive”; for `CSc1ccc(/C=N/NC(=O)c2cccc(Cl)c2)cc1` it is “inactive”.

For `CSC1=N/C(=C\C=C\c2cccs2)C(=O)S1`, the Potency is 11.2 µM (active). For the compound `O=[N+]([O-])c1cc(C(F)(F)F)ccc1NCCc1ccncc1`, the Potency entry was “inactive”. `Cc1ccc(C(=O)CC2(O)C(=O)N(CCc3ccccc3)c3ccc(Br)cc32)cc1` (stereo not drawn): the Potency entry was “inactive”. In the case of `O=C(c1cccc(Cl)c1)N1CCN(CCc2ccncc2)CC1` it was “inactive”.

On to `COc1ccccc1CNC(=O)CCCn1c(=O)c2ccccc2n(CC(=O)Nc2ccc(C)cc2Cl)c1=O`, for which the Potency entry is “inactive”. For the compound `CCc1ccc(C(=O)NN=C2CCCCCC2)s1`, the Potency entry is “inactive”. As to `COc1cc(Cl)c(S(=O)(=O)N2CCN(Cc3ccc4c(c3)OCO4)CC2)cc1Cl`, the Potency entry was “inactive”. In the case of `Clc1ccc(Nc2nc(-c3cccs3)cs2)nc1` it was “inactive”; in that of `CN(C(=O)CSc1nc2ccccc2n1Cc1ccccc1C#N)c1ccccc1`, “inactive”. For the compound `Cc1ccc(-c2nc(SCc3ccc(Br)cc3)n3[nH]c(=O)cc3n2)cc1`, the Potency is 79.4 µM (active). In the case of `CCOC(=O)C1CCCN(C(=O)c2ccc3c(c2)sc2nc(-c4ccc(CC)cc4)cn23)C1` (stereo not drawn), the Potency entry was “inactive”. As for `COc1cccc(N2CCN(C(=O)CCCCCn3c(=O)[nH]c4ccccc4c3=O)CC2)c1`, the Potency result is “inactive”. With `COc1ccc(S(=O)(=O)c2c(Nc3cccc(Cl)c3)sc(C(=O)c3ccccc3)c2N)cc1`, the Potency result was “inactive”. Take `COc1ccc2cc(CNc3ccc(OC)c(OC)c3)c(=O)n(CC(=O)Nc3ccccc3F)c2c1`: the Potency result is “inactive”.

For `CCN1CCN(C(c2cccnc2)c2cc(Cl)c3cccnc3c2O)CC1` (stereo not drawn), the Potency was 11.2 µM (active). With `Cc1cc(C(=O)N/N=C/c2ccccn2)c2ccccc2n1`, the Potency result is “inactive”. For `Cc1cc(C)nc(N/N=C/c2c(C)oc3ccccc23)n1`, the Potency entry was “inactive”. In the case of `CSCCC(NC(=O)c1ccco1)C(=O)Nc1cc(C)ccn1` (stereo not drawn) it was “inactive”; in that of `CC1CCN(c2oc(-c3ccccc3F)nc2C#N)CC1`, 14.1 µM (active). For `COc1ccc(-c2oc3ncn(Cc4ccco4)c(=N)c3c2-c2ccc(OC)cc2)cc1`, the Potency was 28.2 µM (active). The entry for `Cc1ccc(NC(=O)Cc2ccc(NC(=O)N3CCCCc4ccccc43)cc2)cc1` is “inactive”. As for `O=[N+]([O-])c1ccccc1S(=O)(=O)Nc1cccc2cccnc12`, the Potency was 25.1 µM (active).

Regarding `CCOc1ccccc1C(=O)Nc1ccc(S(=O)(=O)N2CCCCC2c2cccnc2)cc1` (stereo not drawn), the Potency entry is “inactive”.

Turning to `CC1CC(C)CN(CCOc2cccc3ccccc23)C1` (stereo not drawn), the Potency entry was “inactive”.

As for `CCOC(=O)C1CCN(c2ncnc3c2c(-c2ccccc2)cn3-c2cccc(C)c2)CC1`, the Potency entry is “inactive”. In the case of `Cc1oc2ncnc(N3CCCCC3)c2c1C(=O)N1CCN(c2cccc(Cl)c2)CC1`, the Potency result is “inactive”. For `COc1ccc(Cc2nc3ccc(C(=O)NCc4ccc(OC)cc4OC)cc3o2)cc1`, the Potency entry is “inactive”. As to `COC(=O)c1cc(S(=O)(=O)N2CCN(c3cc(Cl)ccc3C)CC2)c[nH]1`, the Potency result is “inactive”. `CCOc1ccc(/C=C2\SC(=S)N(NC(=O)c3ccncc3)C2=O)cc1OC`: the Potency result is “inactive”.

`COc1ccc(CNC(=O)CCN2C(=O)c3ccccc3C2=O)cc1`: the Potency entry is “inactive”. For `O=C(NNS(=O)(=O)c1ccc(F)cc1)c1cnccn1`, the Potency was 79.4 µM (active). In the case of `C=C(C)CNC(=S)N/N=C/c1ccccc1OCC(=O)O` it was “inactive”. For the compound `CC(=O)NC(Cc1c[nH]c2ccccc12)C(=O)O` (stereo not drawn), the Potency entry is “inactive”. As to `Cc1ccc(CSc2nc3ccsc3c(=O)n2CCC(C)C)cc1`, the Potency result is “inactive”. `COc1cc(/C=C/C(=O)N2CCc3ccccc3C2)cc(OC)c1OC`: the Potency entry is “inactive”. As to `COc1cnc(-c2ccccn2)nc1Oc1ccc(C(C)(C)C)cc1`, the Potency was 22.4 µM (active). In the case of `CCN1CCN(C(c2ccc(C)cc2)c2c(O)cc(C)n(Cc3ccco3)c2=O)CC1` (stereo not drawn), the Potency entry is “inactive”. Consider `C#CCOCCOCCOCCNc1nc(N2CCN(C(=O)CCCCCCCCCCNC(=O)Cn3cc(CCCCCN)nn3)CC2)nc(N2CCN(C(=O)CCCCCCCCCCNC(=O)[C@H](CO)n3cc(CCCSC)nn3)CC2)n1`, for which the Potency is 50.1 µM (active). The entry for `CC1=C(C(=O)Nc2ccccc2Cl)C(c2cccs2)n2ncnc2N1` (stereo not drawn) is “inactive”.

For `COc1ccc(-c2c(C#Cc3ccccc3)c3ccccc3n2C)cc1`, the Potency entry is “inactive”. In the case of `Cc1ccc(NC(=O)CCC(=O)N/N=C/c2ccco2)c(C)c1`, the Potency result was “inactive”. The entry for `CCC(C)NC(=O)CSC1=Nc2ccccc2C2=NC(CCC(=O)NCc3ccco3)C(=O)N12` (stereo not drawn) is “inactive”; for `COc1ccc(OC)c2[nH]c(=O)c(CCNC(=O)C(=O)c3c[nH]c4ccccc34)cc12` it is 56.2 µM (active). The entry for `O=S(=O)(c1ccc2nc(NCc3ccccc3Cl)ccc2c1)N1CCCCC1` is “inactive”; for `COCCNC(=O)/C(C#N)=C/c1cccc(OCc2ccccc2)c1` it is “inactive”. In the case of `Nc1ccc2nc3c(=O)[nH]c(=S)[nH]c3nc2c1` it was 31.6 µM (active); in that of `Cc1csc(NC(=O)C2=COCCO2)n1`, “inactive”. For the compound `C=CCOC(=O)C1=C[C@@H](c2ccccc2)C[C@@H](OCc2ccc(CO)cc2)O1`, the Potency entry was “inactive”. Consider `O=C(CSc1ncc(-c2ccccc2)[nH]1)Nc1ccc(F)cc1F`, for which the Potency entry is “inactive”.

In the case of `O=C(COC(=O)c1ccccc1F)Nc1cc(S(=O)(=O)N2CCOCC2)ccc1N1CCCC1`, the Potency entry was “inactive”. As for `O=C(O)c1ccc(/C=N/NC(=O)c2ccc(Br)cc2)cc1`, the Potency result was “inactive”. With `O=C(CSc1nc2c(c(=O)[nH]1)CN(Cc1ccc3c(c1)OCO3)CC2)Nc1cc(F)ccc1F`, the Potency result is “inactive”. As to `Cc1cccc(C)c1-n1ncc(C(=O)NCCCN2CCCCC2)c1C1CCN(C(=O)OC(C)(C)C)CC1`, the Potency entry is “inactive”. The figure for `COc1ccc(OC)c(Nc2nc(-c3ccc(O)c(O)c3)cs2)c1` is 50.1 µM (active). Consider `COc1cccc(Cn2c(SCc3ccc(C(=O)N4CCCCC4)cc3)nc3ccncc32)c1`, for which the Potency result is “inactive”. On to `Cc1cc(C(=O)COC(=O)CNC(=O)c2ccc(F)cc2)c(C)n1Cc1ccco1`, for which the Potency was 50.1 µM (active).

As for `O=C(COC(=O)c1ccco1)NCc1ccc(Cl)cc1`, the Potency result was “inactive”. As for `Cc1c(C(=O)c2cccc([N+](=O)[O-])c2)c2ccccn2c1CCC#N`, the Potency is 50.1 µM (active).

As for `CCc1cc2c(cc3c(=O)n(CC(=O)NCc4cccc(Cl)c4)nc(CC)n32)s1`, the Potency result is “inactive”.

As to `CCn1c(C(=O)Nc2cc(Cl)ccc2C)cc2sc(Cl)cc21`, the Potency entry was “inactive”. With `CCc1ccc2oc(-c3ccc(C)c(NC(=O)/C=C/c4ccco4)c3)nc2c1`, the Potency entry was “inactive”. Take `O=C(Nc1ccc(-n2ccnc2P(=O)(O)c2ccccc2)cc1)c1ccccc1Br`: the Potency is 44.7 µM (active).

Regarding `Oc1c(CN2CCCC2)cc(COCc2ccccc2)c2cccnc12`, the Potency is 17.8 µM (active). In the case of `CCOc1ccc(/C=N/NC(=O)CSc2ccccn2)cc1O` it was “inactive”; in that of `CC(=O)Nc1ccc(S(=O)(=O)N2CCN(c3ccccc3)CC2)cc1`, “inactive”. Regarding `O=c1cc(Cn2nnc(-c3ccc(Cl)cc3)n2)nc2sccn12`, the Potency result was “inactive”. In the case of `Cc1ccccc1NC(=O)NCc1ccco1`, the Potency result is “inactive”. For `COc1ccccc1N1CCN(C2C(=O)c3ccccc3N2C(C)=O)CC1` (stereo not drawn), the Potency result is “inactive”. Take `Cc1c(OC(C)C(=O)N[C@@H](Cc2ccccc2)C(=O)O)ccc2c3c(c(=O)oc12)CCCC3` (stereo partly drawn): the Potency entry was “inactive”. Regarding `Fc1ccccc1Oc1ncnc2c1oc1ccccc12`, the Potency entry is “inactive”. For the compound `Cc1cccc(OCCSc2nc3ccc(NC(=O)COc4ccccc4C)cc3s2)c1`, the Potency result is “inactive”.

As to `O=C(O)c1ccc(-n2cccc2)cc1O`, the Potency is 56.2 µM (active). In the case of `O=C(Nc1ccc(Br)cc1)c1cc2nc(-c3ccccc3)cc(-c3ccccc3)n2n1` it was “inactive”; in that of `COC(=O)CN1C(=O)C(O)=C(C(C)=O)C1c1ccc([N+](=O)[O-])cc1` (stereo not drawn), “inactive”. In the case of `Cc1nn(C(C)C(=O)Nc2ccc(C(C)C)cc2)c(=O)c2c1sc1ccccc12` (stereo not drawn) it was “inactive”; in that of `COc1ccc(Nc2ncc(C(=O)Nc3cc(C)ccc3OC)c3ccccc23)cc1`, “inactive”. In the case of `Cc1ccc(COc2ccc(/C=N/NC(=O)CN3CCCCC3)cc2)cc1` it was “inactive”. In the case of `COc1ccc2c(c1)C=C(C(=O)NCc1cc(Br)ccc1OC)CO2`, the Potency result was “inactive”. As to `Cc1nc2ccccn2c(=O)c1NC(=O)c1c(F)cccc1F`, the Potency entry is “inactive”. Consider `CCOc1ccc(N(C)Cc2cc(=O)oc3ccc(OC)cc23)cc1`, for which the Potency was 22.4 µM (active). On to `CCc1ccc(CN(Cc2ccco2)C(=O)c2ccccc2Cl)cc1`, for which the Potency result was “inactive”. Regarding `Cc1ccc(NC(=O)CSCC(=O)Nc2sccc2C#N)cc1`, the Potency entry was “inactive”.

On to `Cc1nn(C)c2c1c(C(F)(F)F)cc(=O)n2C(C)C(=O)NCc1ccc(Cl)cc1` (stereo not drawn), for which the Potency result was “inactive”.

Turning to `Cc1cc(C)cc(OC(C)C(=O)Nc2nc3c(s2)CCCC3)c1` (stereo not drawn), the Potency result is “inactive”. With `CCOc1ccc(C2C(C(=O)Nc3ccc(Cl)cc3)=C(C)Nc3nc(C(F)(F)F)nn32)cc1` (stereo not drawn), the Potency result was “inactive”. Regarding `COc1ccc(NC(=O)Nc2cccc(-c3noc(C)n3)c2)cc1`, the Potency entry is “inactive”. As for `COc1ccc(CNc2nc(-c3ccc(Cl)cc3)cc(C(F)(F)F)n2)cc1`, the Potency result was “inactive”. As for `Cc1cccc(Cn2cnc3c(N)c(C)c(C)cc32)c1`, the Potency was 56.2 µM (active). `CCOC(=O)c1cc2c(=O)n3ccccc3nc2n(Cc2ccco2)c1=NC(=O)c1ccc(F)cc1`: the Potency entry is “inactive”.

Consider `CCCCNC(=O)C1CCCN(c2nnc(C)c3c(C)n(-c4ccc(Cl)cc4)nc23)C1` (stereo not drawn), for which the Potency entry is “inactive”.

Turning to `Cc1cc(Cl)ccc1NC(=O)Cc1ccc(NC(=O)N2CCCCc3ccccc32)cc1`, the Potency entry is “inactive”. In the case of `COc1ccc(S(=O)(=O)c2c(Nc3ccc(C)cc3)sc(C(=O)c3ccc(C)cc3)c2N)cc1`, the Potency entry was “inactive”.

`c1ccc2c(C[n+]3csc4ccccc43)cccc2c1`: the Potency was 56.2 µM (active). Consider `CCOC(=O)COc1cc(OCC(=O)OCC)c2c(=O)cc(-c3ccccc3)oc2c1`, for which the Potency result was “inactive”. The entry for `COc1ccccc1N1CCN(C(=O)C2CCN(S(=O)(=O)c3c(C)noc3/C=C/c3ccc(C)cc3)CC2)CC1` is “inactive”.
